In PubChem BioAssay:
Values joined by “and” are separate entries in the source; they are usually repeats but may differ in a detail not shown here. Equal values may be shown once. Records with an inconclusive call do not appear. Active and inactive are the calls of the source.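 Rule for the calls, unless noted: active = compounds killing one labelled cell type while sparing the other, by normalised counts and ratio limits, not self-fluorescent; inactive = the rest.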

How the values were obtained:
[1] = stimulators of insulin release from INS-1E, primary screen, cell-based, 5 mM glucose, NPC library (AID 1117329;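 active = compound raises insulin release from rat beta cells at 5 mM glucose, no numeric limit stated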); settings: rat INS-1E insulin secretion, at 10 µM, stronger effect = higher value
[2] = growth inhibition of GSK3B-pretreated HCT116 cells – cell-based, CellTiter-Glo, 0.2 to 20 µM (AID 1117336;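 active = compounds lowering colon cancer cell viability after pretreatment blocking the GSK3B kinase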); settings: HCT116 viability after GSK3B inhibitor, at 20 µM, stronger effect = higher value
[3] = inhibition of endothelial tube formation, primary screen, imaging, VEGF stimulated, CD31 staining, tube area, NPC library (AID 1117340;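 active = compound that reduces growth-factor-driven endothelial tube area in a mixed cell culture, no cutoff stated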); settings: VEGF-stimulated ADSC/ECFC co-culture, at 10 µM, stronger effect = higher value
[4] = glucagon-like peptide 1 release enhancers, primary assay, NCI-H716 cell line, NPC library (AID 1117341;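 active = compound raises GLP1 secretion from the human gut endocrine cells, with no numeric limit stated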); settings: NCI-H716 cells, at 10 µM, stronger effect = higher value
[5] = HCT116 colon cancer cell growth inhibition, primary screen, CellTiter-Glo luminescence, NPC library (AID 1117342;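 active = compounds that lower survival of HCT116 colon cancer cells in the luminescence readout, no numeric limit stated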); settings: at 20 µM (top of the series)
[6] = CellTiter-Glo luminescent readout of SW480 viability loss, NPC library primary (AID 1117343;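 active = compounds that lower viability of the colon cancer cells in the luminescence readout, with no numeric limit stated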); settings: CellTiter-Glo luminescence; at 20 µM (top of the series)
[7] = decreased DLD-1 cellular survival, CellTiter-Glo luminescent readout, NPC compound collection, primary HTS (AID 1117346;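 active = compounds that lower survival of DLD-1 colon cancer cells in the luminescence readout, no cutoff given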); settings: DLD-1 viability, CellTiter-Glo luminescence; at 20 µM (top of the series)
[8] = molecular target: 6-phosphogluconate dehydrogenase, decarboxylating (Homo sapiens) (UniProt P52209); experiment: 6PGD enzyme inhibitors, primary screen, biochemical, human, recombinant enzyme, NADPH absorbance (AID 1159550;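 active = at least 20% inhibition of 6-phosphogluconate dehydrogenase activity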); settings: recombinant 6PGD, NADPH absorbance 341 nm; at 10 µM; stronger effect = higher value
6-phosphogluconate dehydrogenase, decarboxylating (Homo sapiens), sequence (P52209 whole entry, looked up): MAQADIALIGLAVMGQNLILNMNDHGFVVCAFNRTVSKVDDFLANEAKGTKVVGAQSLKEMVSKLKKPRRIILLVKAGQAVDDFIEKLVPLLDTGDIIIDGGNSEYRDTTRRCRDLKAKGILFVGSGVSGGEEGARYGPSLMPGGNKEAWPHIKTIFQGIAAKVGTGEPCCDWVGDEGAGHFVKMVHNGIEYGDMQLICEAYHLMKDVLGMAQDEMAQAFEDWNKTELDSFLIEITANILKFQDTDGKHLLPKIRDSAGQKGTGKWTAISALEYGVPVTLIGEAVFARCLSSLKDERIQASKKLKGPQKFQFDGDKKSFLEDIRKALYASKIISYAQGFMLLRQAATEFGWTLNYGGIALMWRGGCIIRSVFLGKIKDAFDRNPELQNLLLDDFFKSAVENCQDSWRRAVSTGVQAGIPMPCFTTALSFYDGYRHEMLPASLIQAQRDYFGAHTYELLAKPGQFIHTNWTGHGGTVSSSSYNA

[9] = differential killing of epithelial or mesenchymal cells, primary screen, imaging, PC-3E GFP, TEM4-18 mCherry, co-culture (AID 1345086); settings: imaging cell counts, at 1 µM; for red/green cell ratio (normalised): actives lie on both sides, counts scaled to control wells, 1 = unselective;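 for all read-outs here: cells exposed to compound for 72 h before imaging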;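 for red/green cell ratio (normalised): normalised mesenchymal count divided by normalised epithelial count so high means epithelial killing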
[10] = growth inhibition of DIPG glioma cells, dose response, cell-based, SU-DIPG-XVII, MIPE5.0, CellTiter-Glo, qHTS (AID 1347060; cut-off not given, nearly all actives have AC50 up to about 26 µM;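 for AC50: cells exposed to compound for 48 hours before viability readout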); settings: SU-DIPG-XVII viability, CellTiter-Glo ATP luminescence
[11] = growth inhibition of DIPG glioma cells, dose response, cell-based, SU-DIPG-XIII, MIPE4.0, CellTiter-Glo, qHTS (AID 1347061; cut-off not given, nearly all actives have AC50 up to about 37 µM;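 note: cells exposed to compound for 48 hours before readout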); settings: SU-DIPG-XIII viability, CellTiter-Glo ATP luminescence
[12] = growth inhibition of DIPG glioma cells, dose response, cell-based, JHH-DIPG-1, MIPE4.0, CellTiter-Glo, qHTS (AID 1347062; cut-off not given, nearly all actives have AC50 up to about 27 µM;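 for AC50: cells exposed to compound for two days before readout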); settings: JHH-DIPG-1 viability, CellTiter-Glo ATP luminescence
[13] = growth inhibition of DIPG glioma cells, dose response, cell-based, SU-DIPG-XIII, MIPE5.0, CellTiter-Glo, qHTS (AID 1347064; cut-off not given, nearly all actives have AC50 up to about 23 µM); settings: SU-DIPG-XIII viability, CellTiter-Glo ATP luminescence
[14] = growth inhibition of DIPG glioma cells, dose response, cell-based, SU-DIPG-IV, MIPE4.0, CellTiter-Glo, qHTS (AID 1347063; cut-off not given, nearly all actives have AC50 up to about 30 µM;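 note: compound exposure lasted 48 hours before the viability readout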); settings: SU-DIPG-IV viability, CellTiter-Glo ATP luminescence
[15] = test system: Aerobactin synthetase IucA (Klebsiella pneumoniae); experiment: IucA aerobactin synthetase inhibitors, biochemical, Tocris library, absorbance (AID 1345561; call rule not given here;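 note: 100% = enzyme without compound and 0% = no enzyme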); settings: purified IucA enzyme assay, absorbance (OD) read-out; stronger effect = lower value;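 tested at 8 µM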
[16] = measured here: epithelial PC-3E GFP cell survival
[17] = measured here: mesenchymal TEM4-18 mCherry cell survival

## Cc1ccc(S(=O)(=O)NC(=O)NN2CC3CCCC3C2)cc1 (stereo not drawn)
[1]
  insulin secretion stimulation: 42.6% (active)
[2]
  viability decrease: -5.85% (inactive)
[3]
  tube area decrease: -26.1% (inactive)
[4]
  GLP1 secretion stimulation: 0.8% (inactive)
[5]
  inhibition of viability: -22.6% (inactive)
[6]
  viability decrease (inhibition): 22.3% (inactive)
[7]
  viability decrease (inhibition): -0.5% (inactive)
[8]
  inhibition: 2.59% (inactive)
[9]
  red/green cell ratio (normalised): 0.84 (inactive)
[9]; [16]
  normalised cell number: 1.15
[9]; [17]
  normalised cell number: 0.96
[10]
  outcome: inactive
[11]
  outcome: inactive
[12]
  AC50: 20.9 µM (active)
[13]
  outcome: inactive

## NCC1CCC(C(=O)O)CC1 (stereo not drawn)
[1]
  insulin secretion stimulation: -1.6% (inactive)
[2]
  viability decrease: -8.4% (inactive)
[3]
  tube area decrease: 25.3% (inactive)
[4]
  GLP1 secretion stimulation: 0.1% (inactive)
[5]
  inhibition of viability: -10.3% (inactive)
[6]
  viability decrease (inhibition): 2.1% (inactive)
[7]
  viability decrease (inhibition): -6% (inactive)
[8]
  inhibition: 7.43% (inactive)
[9]
  red/green cell ratio (normalised): 1.26 (inactive)
[9]; [16]
  normalised cell number: 1
[9]; [17]
  normalised cell number: 1.27
[10]
  outcome: inactive
[11]
  outcome: inactive
[12]
  outcome: inactive
[14]
  outcome: inactive

## CC1=CC(=O)c2ccccc2C1=O
[1]
  insulin secretion stimulation: -1.3% (inactive)
[2]
  viability decrease: 72.6% (active)
[3]
  tube area decrease: 26.3% (inactive)
[4]
  GLP1 secretion stimulation: -6% (inactive)
[5]
  inhibition of viability: 37.5% (inactive)
[6]
  viability decrease (inhibition): 122% (active)
[7]
  viability decrease (inhibition): 103% (active)
[8]
  inhibition: 12.5% (inactive)
[9]
  red/green cell ratio (normalised): 0.99 (inactive)
[9]; [16]
  normalised cell number: 1.09
[9]; [17]
  normalised cell number: 1.08
[10]
  AC50: 23.5 µM (active)
[11]
  AC50: 23.5 µM (active)
[12]
  AC50: 8.33 µM (active)
[14]
  AC50: 26.4 µM (active)

## CC(=O)Oc1ccccc1C(=O)O
[1]
  insulin secretion stimulation: 0.1% (inactive)
[2]
  viability decrease: -8.9% (inactive)
[3]
  tube area decrease: 9.2% (inactive)
[4]
  GLP1 secretion stimulation: -3.4% (inactive)
[5]
  inhibition of viability: -5.9% (inactive)
[6]
  viability decrease (inhibition): -3.9% (inactive)
[7]
  viability decrease (inhibition): -4.2% (inactive)
[8]
  inhibition: 15.9% (inactive)
[9]
  red/green cell ratio (normalised): 0.84 (inactive)
[9]; [16]
  normalised cell number: 1.28
[9]; [17]
  normalised cell number: 1.08
[10]
  outcome: inactive
[12]
  outcome: inactive
[14]
  outcome: inactive

## NS(=O)(=O)c1cc2c(cc1Cl)NC(C(Cl)Cl)NS2(=O)=O (stereo not drawn)
[1]
  insulin secretion stimulation: 1.15% (inactive)
[2]
  viability decrease: 13.9% (inactive)
[3]
  tube area decrease: -20.1% (inactive)
[4]
  GLP1 secretion stimulation: 0.9% (inactive)
[5]
  inhibition of viability: -37.1% (inactive)
[6]
  viability decrease (inhibition): -6.6% (inactive)
[7]
  viability decrease (inhibition): 6.3% (inactive)
[8]
  inhibition: 17.4% (inactive)
[9]
  red/green cell ratio (normalised): 1.22 (inactive)
[9]; [16]
  normalised cell number: 0.88
[9]; [17]
  normalised cell number: 1.08
[10]
  outcome: inactive
[12]
  outcome: inactive
[14]
  outcome: inactive

## C/C=C(/C(=C/C)c1ccc(O)cc1)c1ccc(O)cc1
[1]
  insulin secretion stimulation: -1.9% (inactive)
[2]
  viability decrease: 101% (active)
[3]
  tube area decrease: 49.5% (active)
[4]
  GLP1 secretion stimulation: 34.7% (active)
[5]
  inhibition of viability: 101% (active)
[6]
  viability decrease (inhibition): 123% (active)
[7]
  viability decrease (inhibition): 102% (active)
[8]
  inhibition: 15.9% (inactive)
[9]
  red/green cell ratio (normalised): 1.38 (inactive)
[9]; [16]
  normalised cell number: 1.12
[9]; [17]
  normalised cell number: 1.55
[10]
  AC50: 23.5 µM (active)
[11]
  outcome: inactive
[12]
  outcome: inactive

## O=NN(CCCl)C(=O)NCCCl
[1]
  insulin secretion stimulation: -0.1% (inactive)
[2]
  viability decrease: -5.7% (inactive)
[3]
  tube area decrease: 23.1% (inactive)
[4]
  GLP1 secretion stimulation: 2.2% (inactive)
[5]
  inhibition of viability: -16.5% (inactive)
[6]
  viability decrease (inhibition): 18.8% (inactive)
[7]
  viability decrease (inhibition): -24.6% (inactive)
[8]
  inhibition: 0.0871% (inactive)
[9]
  red/green cell ratio (normalised): 1.04 (inactive)
[9]; [16]
  normalised cell number: 1.15
[9]; [17]
  normalised cell number: 1.2
[10]
  outcome: inactive
[11]
  outcome: inactive
[12]
  outcome: inactive
[14]
  outcome: inactive
[13]
  outcome: inactive

## N[C@@H](Cc1ccc(O)c(O)c1)C(=O)O
[1]
  insulin secretion stimulation: 2.9% (inactive)
[2]
  viability decrease: 68.9% (active)
[3]
  tube area decrease: -13.9% (inactive)
[4]
  GLP1 secretion stimulation: 1.9% (inactive)
[5]
  inhibition of viability: 49.9% (inactive)
[6]
  viability decrease (inhibition): 66.7% (active)
[7]
  viability decrease (inhibition): 47.5% (inactive)
[8]
  inhibition: 2.07% (inactive)
[9]
  red/green cell ratio (normalised): 0.88 (inactive)
[9]; [16]
  normalised cell number: 1.01
[9]; [17]
  normalised cell number: 0.89
[10]
  outcome: inactive
[11]
  outcome: inactive
[12]
  outcome: inactive
[14]
  outcome: inactive

## COc1ccnc(CS(=O)c2nc3ccc(OC(F)F)cc3[nH]2)c1OC (stereo not drawn)
[1]
  insulin secretion stimulation: 1.2% (inactive)
[2]
  viability decrease: 20.6% (inactive)
[3]
  tube area decrease: -16.8% (inactive)
[4]
  GLP1 secretion stimulation: -0.9% (inactive)
[5]
  inhibition of viability: 5.27% (inactive)
[6]
  viability decrease (inhibition): -0.2% (inactive)
[7]
  viability decrease (inhibition): -5.4% (inactive)
[8]
  inhibition: 11.1% (inactive)
[9]
  red/green cell ratio (normalised): 1.07 (inactive)
[9]; [16]
  normalised cell number: 1.3
[9]; [17]
  normalised cell number: 1.4
[10]
  outcome: inactive
[12]
  outcome: inactive
[14]
  outcome: inactive
[13]
  outcome: inactive

## CCOC(=O)C1=C[C@]2(CC)CCCN3CCc4c(n1c1ccccc41)[C@@H]32
[1]
  insulin secretion stimulation: -1.7% (inactive)
[2]
  viability decrease: 14.4% (inactive)
[3]
  tube area decrease: 41% (active)
[4]
  GLP1 secretion stimulation: 2.8% (inactive)
[5]
  inhibition of viability: -3.2% (inactive)
[6]
  viability decrease (inhibition): 61.3% (active)
[7]
  viability decrease (inhibition): 2.25% (inactive)
[8]
  inhibition: 13.5% (inactive)
[9]
  red/green cell ratio (normalised): 0.75 (inactive)
[9]; [16]
  normalised cell number: 1.28
[9]; [17]
  normalised cell number: 0.96
[15]
  remaining activity: 107% (inactive)
[11]
  AC50: 26.4 µM (active)
[12]
  AC50: 11.8 µM (active)
[14]
  AC50: 16.6 µM (active)

## Cc1oncc1C(=O)Nc1ccc(C(F)(F)F)cc1
[1]
  insulin secretion stimulation: -1.5% (inactive)
[2]
  viability decrease: 40% (inactive)
[3]
  tube area decrease: 32% (inactive)
[4]
  GLP1 secretion stimulation: 9% (inactive)
[5]
  inhibition of viability: 38.7% (inactive)
[6]
  viability decrease (inhibition): 39.1% (inactive)
[7]
  viability decrease (inhibition): 22% (inactive)
[8]
  inhibition: -7% (inactive)
[9]
  red/green cell ratio (normalised): 0.74 (inactive)
[9]; [16]
  normalised cell number: 1.34
[9]; [17]
  normalised cell number: 0.99
[15]
  remaining activity: 91.8% (inactive)
[12]
  outcome: inactive
[13]
  outcome: inactive

## O=C(O)c1cn(-c2ccc(F)cc2)c2cc(N3CCNCC3)c(F)cc2c1=O
[1]
  insulin secretion stimulation: 0.8% (inactive)
[2]
  viability decrease: 28.3% (inactive)
[3]
  tube area decrease: -4.3% (inactive)
[4]
  GLP1 secretion stimulation: -2.6% (inactive)
[5]
  inhibition of viability: 29.7% (inactive)
[6]
  viability decrease (inhibition): -14.9% (inactive)
[7]
  viability decrease (inhibition): -10.5% (inactive)
[8]
  inhibition: 0.148% (inactive)
[9]
  red/green cell ratio (normalised): 0.95 (inactive) and 0.88 (inactive)
[9]; [16]
  normalised cell number: 1.1 and 0.99
[9]; [17]
  normalised cell number: 1.04 and 0.87
[10]
  outcome: inactive
[11]
  outcome: inactive
[12]
  outcome: inactive
[14]
  outcome: inactive
[13]
  outcome: inactive
